# Assay outcomes (PubChem)
# An excerpt weighted towards active compounds, which were near 21% of everything screened.
# Shiga toxin inh = A qHTS for Small Molecule Inhibitors of Shiga Toxin | Vero cells, Shiga toxin protein synthesis inhibition reporter | inhibition, % at 38.7 µM | hit rate 9.2% among 290,000 | AID 2315, 2010; in the data active = inhibition mostly above about 28%, no sharp cut-off; inactive = mostly below about 43%; also: 0% is about no effect
# Pf growth 96h = Primary qHTS for delayed death inhibitors of the malarial parasite plastid, 96 hour incubation; P. falciparum luciferase reporter growth, 96 h; Potency, µM (doses to about 28.7 µM), inactives show top-dose activity change, negative = inhibition, hits mostly inhibitors; hit rate 6.9% among 320,000; AID 504834, 2011; also: potency is read from the fitted curve at half-maximal effect; % is scaled to controls: 0 for no effect and ±100 for the full control effect
#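 Parasite growth measured via integrated firefly luciferase reporter in P. falciparum. Infected erythrocytes at 2% hematocrit, 0.05% parasitemia final were treated 96 hours at 37 C under 5% CO2, and luminescence was read.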
# Cycloheximide cs = Cycloheximide Counterscreen for Small Molecule Inhibitors of Shiga Toxin; cell reporter, cycloheximide protein synthesis inhibition counterscreen; AID 2314, 2010; max response, %; hit rate 12% among 300,000; in the data active = max response mostly above about 13%, no sharp cut-off; inactive = mostly below about 14%; also: read at 38.3 µM for the half of the compounds with a filed dose; 0% is about no effect
# Pf growth 48h = Primary qHTS for delayed death inhibitors of the malarial parasite plastid, 48 hour incubation | P. falciparum luciferase growth in erythrocytes, 48 h | hit rate 5.9% among 310,000 | Potency, µM (titrated, usually from 28.7 µM), for inactives: at the top dose activity change, negative = inhibition, actives largely listed as inhibitors; also: potency is read from the fitted curve at half-maximal effect; % is scaled to controls: 0 for no effect and ±100 for the full control effect
#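 Luciferase-expressing P. falciparum in infected erythrocytes (2% hematocrit, 0.1% parasitemia final) in RPMI 1640/0.5% Albumax were exposed to compound for 48 hours at 37 C, 5% CO2; growth read as luminescence.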
# * = called active by the depositor; i = inactive; u = inconclusive; x = no result shown; [ ] = dose if it differs, or a comment. Unless noted, calls follow the shape of the dose curve; as a rule, active = well fitted inhibition curve with a large enough effect; inconclusive = small, poorly fitted or top-dose-only effect, or another doubt; inactive = no such curve, though single readings can be large or run the other way.
SMILES,Shiga toxin inh,Pf growth 96h,Cycloheximide cs,Pf growth 48h
O=C(NC1CC1)C1CCN(C2CCN(C(=O)Cc3ccc4c(c3)OCO4)CC2)CC1,-7,12µM*,-1,1%
CCCNC(=O)C(Cc1ccccc1)NC(=O)c1ccccn1 (stereo not drawn),x,9%,x,35%
Cc1ccc(C2CC(=O)Oc3ccc(C(C)(C)C)cc32)cc1 (stereo not drawn),i,x,6,x
Cc1cc(N2CCN(c3nc(-c4ccccc4)cs3)CC2)c2ccccc2n1,-6,-9%,-2,u
Cn1c(N/N=C/c2cccs2)cc(=O)n(C)c1=O,22,-6%,21*,x
Cc1nc(C)n(C(=O)N(c2ccccc2)c2ccccc2)n1,-9,3%,-3,10%
CNc1nc(N2CCc3ccccc32)ncc1F,105*,x,39*,222%
Cc1ccc(C)c(OCc2cc(C(=O)N3CCC(N4CCCC(O)C4)CC3)no2)c1 (stereo not drawn),6,-10%,0,-24%
CNC(=O)COc1ccccc1C(=O)Nc1ccc2c(c1)oc1ccccc12,20,4.7µM*,6,x
COc1ccc(C)cc1S(=O)(=O)N1CCN(c2ccccc2)CC1,x,2%,1,-18%
CCc1ccccc1N(C(=O)c1snc(C(N)=O)c1N)C(C(=O)NCC1CCCO1)c1c[nH]c2ccccc12 (stereo not drawn),-5,35%,-2,u
CCOC(=O)C1=C(COC(=O)CCNS(=O)(=O)c2ccc(C)c(C)c2)NC(=O)NC1C (stereo not drawn),x,-26%,x,u
CCCc1ccc(Oc2cc(Cl)nc(N)n2)cc1,-40,u,16*,78%
FC(F)(F)c1cccc(OCCN2CCN(Cc3ccccc3)CC2)c1,-17,10µM*,-4,12%
CCCN(CC(=O)Nc1ccc(F)c(F)c1F)C(=O)c1ccc(N2CCCC2=O)cc1,x,u,x,-24%
CN1C(=O)/C(=C/C=C2\SCCN2C)SC1=S,82*,182%,58*,141%
CC1CN(C(=O)c2cc3cc(Br)ccc3[nH]2)CC(C)O1 (stereo not drawn),-4,u,-2,12µM*
CC(C)/C=C1\CC/C(=C\c2cccnc2)C1=O,124*,158%,78*,u
Cc1ccc(C(=O)NC2CCCCCCC2)c(Cl)c1,x,-33%,16*,167%
O=C(CCN1C(=O)c2ccccc2C1=O)Nn1cnnc1,14,2.9µM*,-2,-1%
Cc1cc(C(=O)O)c(=O)[nH]c1C,-3,2.6µM*,1,35%
Cc1cnc(NC(=O)c2cc3c(s2)CCCC3)s1,61*,73%,40*,x
Nc1nc(COC(=O)CCC(=O)c2ccccc2)nc(Nc2ccccc2)n1,x,u,x,-6%
Nc1[nH]c(N=NC(=O)c2ccccc2O)c2ccccc12,81*,115%,58*,108%
CCOC(=O)c1ccccc1NC(=O)c1cccc2c1C(=O)N(C1CCN(C(=O)OCC)CC1)C2,3,-3%,-4,x
SMILES,Shiga toxin inh,Pf growth 96h,Cycloheximide cs,Pf growth 48h
COC(=O)c1c(C)[nH]c(C(=O)CSc2ccc(Cl)cc2)c1C,42,x,30*,147%
COc1ccc(S(=O)(=O)N2CCC(C(=O)NC(c3nc4ccccc4[nH]3)C(C)C)CC2)cc1 (stereo not drawn),x,u,x,10µM*
COc1ccc(/C=N/Nc2ccccn2)c(OC)c1OC,74*,36%,40*,48%
Cc1cc(C)c(NC(=O)CSc2nnc(CNC(=O)c3ccco3)o2)c(C)c1,-6,9.3µM*,-3,-20%
O=[N+]([O-])c1ccc(-c2nc(-c3ccc(F)cc3)c(-c3ccncc3)[nH]2)cc1,-6,x,9,x
COc1cc(C(=O)N/C(=C/c2ccc(F)cc2)C(=O)NC(C(=O)O)c2ccccc2)cc(OC)c1OC (stereo not drawn),20,u,4,-7%[0.00184 µM]
COc1ccc(N2C(=O)NC(=O)/C(=C/c3ccc4c(c3)Cc3ccccc3-4)C2=O)cc1,34,14%,29*,63%
Cc1ccc([N+](=O)[O-])cc1-c1ccc(/C=N/NC(=O)c2cc3c(ccc4ccccc43)o2)o1,-8,41%,-2,x
O=S1(=O)CCOCCCN1Cc1ccc(Cl)cc1,5,-2%,-2,-8%
COc1ccc2oc(C(=O)Nc3nc4ccccc4[nH]3)c(C)c2c1,70*,u,57*,21%
O=C(c1ccc2oc(CCCc3ccccc3)nc2c1)N1CCCC1,129*,22%,63*,24%
COc1ccc(/C=C/C(=O)C2(O)CCCCC2)cc1,47*,-9%,19*,0%
Cc1cc(C)c(C)c(OCCCCN(C)Cc2ccccc2)c1,x,13µM*,-5,u
CC(CCc1ccccc1)NC(=O)Cn1cccc1C(=O)c1ccccc1 (stereo not drawn),7,-31%,-1,4%
O=C(O/N=C1\CCS(=O)(=O)c2sccc21)c1ccc(F)cc1,78*,64%,37*,0%
CC1CCN(CCCNC(=O)C2CC(=O)N(C3CCCCCC3)C2)CC1 (stereo not drawn),-3,53%,-1,4%
COc1ccc2oc(C(=O)Nc3cccc(S(=O)(=O)N4CCOCC4)c3)c(C)c2c1,x,0%,x,u
CC(=O)c1ccc(OCc2cc(C(=O)N3CCCCC3c3cccnc3)no2)cc1 (stereo not drawn),81*,19%,54*,u
COC(=O)C1=C(C)Nc2ccc(C)cc2S1,47,u,24*,x
Cc1ccc(NC(=S)NNC(=O)c2ccco2)cc1,66*,118%,31*,114%
CCOC(=O)COc1coc(CN2CCN(c3ccc(F)cc3)CC2)cc1=O,-13,u,-1,5%
COc1ccc([N+](=O)[O-])cc1NC(=O)C(C)OC(=O)C1CCC1 (stereo not drawn),x,0%,x,14%
Cc1cc(OCc2nc(-c3cccs3)no2)cc(C)c1Cl,42*,37%,37*,x
Cc1ccc(NC(=S)N2CCCC2)cc1,77*,-7%,27*,40%
O=C(Nc1nc(-c2ccc(F)cc2)cs1)c1cccc(N2C(=O)CCC2=O)c1,18,39%,16*,4%
O=C(c1nc2ccccc2s1)N1CCN(c2ccccn2)CC1,29*,-6%,21*,38%
